Drawing on PubChem BioAssay (EPA / NIEHS), this text covers AC50 and outcome for three molecules.

Several values for one entry are separate records, joined by “and”; a condition that tells them apart may be missing. Equal values may be shown once. The source holds several records for some structures; these can differ, active in one and inactive in another. Activity calls are given as the source filed them. Rule for the calls: active = hit-call score of the fitted dose curve at least 0.9, where 1 is the maximum; inactive = score below 0.9.

Common to all, as to conditions: mRNA level, 48 h; actives raise or lower the signal
Read-out in one assay: MYC, MYC (gene 4609)
As to the kind of experiment: LTEA_HepaRG_MYC: Life Technologies and Expression Analysis (LTEA) Assay for MYC using HepaRG (AID 2283518). The essentials:
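Expression changes were scored by TaqMan qRT-PCR with ACTB, GAPDH and POLR2A normalization. Cultures in serum-free induction medium received duplicate 8-point concentration series, highest 100 uM, for 48 h; DMSO (0.5%) served as baseline.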

Read-out in assay [1]: matrix metalloproteinase-3 (MMP3), MMP3 (gene 4314)
The assay can be described thus: LTEA_HepaRG_MMP3: Life Technologies and Expression Analysis (LTEA) Assay for matrix metalloproteinase-3 (MMP3) using HepaRG (AID 2283519). The procedure, abridged:
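HepaRG cells (~100,000/well) in serum-free induction medium were dosed in duplicate for 48 h with an 8-point half-log series from 100 uM, 0.5% DMSO. MMP3 mRNA was quantified by Fluidigm TaqMan qRT-PCR, normalized to three housekeeping genes.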

Read-out in assay [2]: Paternally Expressed 10 (PEG10), PEG10 (gene 23089)
As to the kind of experiment: LTEA_HepaRG_PEG10: Life Technologies and Expression Analysis (LTEA) Assay for Paternally Expressed 10 (PEG10) using HepaRG (AID 2283520).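 Note: PEG10 transcript by qRT-PCR normalised to ACTB GAPDH and POLR2A.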 The essentials: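 Chemicals tested on HepaRG cells for 48 h, highest concentration 100 uM. PEG10 expression assessed by qRT-PCR relative to DMSO control.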

Read-out in assay [3]: Protein phosphatase 2A (PPP2R4), PTPA (gene 5524)
As to the kind of experiment: LTEA_HepaRG_PPP2R4: Life Technologies and Expression Analysis (LTEA) Assay for Protein phosphatase 2A (PPP2R4) using HepaRG (AID 2283522). The essentials: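 Gene-expression endpoint in HepaRG hepatic cells: 48 h treatment across eight half-log concentrations up to 100 uM in 0.5% DMSO. PPP2R4 mRNA by qRT-PCR, normalized to three endogenous control genes.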

Read-out in assay [4]: Phosphatase and tensin (PTEN), PTEN (gene 5728)
The assay can be described thus: LTEA_HepaRG_PTEN: Life Technologies and Expression Analysis (LTEA) Assay for Phosphatase and tensin (PTEN) using HepaRG (AID 2283523). The essentials: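 HepaRG cells, 48 h after plating, exposed in duplicate for 48 h in serum-free induction medium to 8 half-log concentrations up to 100 uM (0.5% DMSO). PTEN mRNA by qRT-PCR, normalized to ACTB, GAPDH, POLR2A; bidirectional fit versus DMSO.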

Read-out in assay [5]: solute carrier (SLC22A1), SLC22A1 (gene 6580)
The assay can be described thus: LTEA_HepaRG_SLC22A1: Life Technologies and Expression Analysis (LTEA) Assay for solute carrier (SLC22A1) using HepaRG (AID 2283524). The essentials: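 Differentiated human HepaRG cells in serum-free induction medium, exposed 48 h in duplicate to 8-point half-log series from 100 µM top in 0.5% DMSO. SLC22A1 mRNA by TaqMan qRT-PCR normalized to ACTB, GAPDH, POLR2A; bidirectional fit versus DMSO.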

Read-out in assay [6]: Pyruvate Dehydrogenase Kinase 4 (PDK4), PDK4 (gene 5166)
The assay can be described thus: LTEA_HepaRG_PDK4: Life Technologies and Expression Analysis (LTEA) Assay for Pyruvate Dehydrogenase Kinase 4 (PDK4) using HepaRG (AID 2283525). The procedure, abridged: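 HepaRG cells plated 48 h, then switched to serum-free induction medium and exposed in duplicate for 48 h to 8 half-log concentrations from 100 uM in 0.5% DMSO. PDK4 mRNA measured by qRT-PCR, normalized to ACTB, GAPDH and POLR2A; bidirectional fit versus DMSO.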

Read-out in assay [7]: NAD(P)H dehydrogenase [quinone] 1 (NQO1), NQO1 (gene 1728)
The assay can be described thus: LTEA_HepaRG_NQO1: Life Technologies and Expression Analysis (LTEA) Assay for NAD(P)H dehydrogenase [quinone] 1 (NQO1) using HepaRG (AID 2283526). The procedure, abridged:
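Human HepaRG hepatic cells received chemicals for 48 h in serum-free induction medium with 0.5% DMSO, up to 100 uM. Expression was assessed by TaqMan qRT-PCR against housekeeping controls and fitted bidirectionally against DMSO.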

Read-out in assay [8]: Nuclear factor erythroid 2-related factor 2 (Homo sapiens) (UniProt Q16236)
The assay can be described thus: LTEA_HepaRG_NFE2L2: Life Technologies and Expression Analysis (LTEA) Assay for Nuclear factor erythroid 2-related factor 2 (NFE2L2) Transcription Factor using HepaRG (AID 2283527).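 For outcome: TaqMan qRT-PCR transcript level normalised to ACTB GAPDH and POLR2A housekeeping genes.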 The essentials: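 Differentiated human HepaRG cells, serum-free induction medium, exposed 48 h in duplicate to eight half-log concentrations up to 100 uM in 0.5% DMSO. NFE2L2 mRNA by Fluidigm TaqMan qRT-PCR, normalised to ACTB, GAPDH, POLR2A; bidirectional change versus DMSO.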

Read-out in assay [9]: succinate dehydrogenase complex iron sulfur subunit B (SDHB), SDHB (gene 6390)
As to the kind of experiment: LTEA_HepaRG_SDHB: Life Technologies and Expression Analysis (LTEA) Assay for succinate dehydrogenase complex iron sulfur subunit B (SDHB) using HepaRG (AID 2283528). The procedure, abridged: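 HepaRG, 48 h exposure, 8-pt half-log series from 100 uM in 0.5% DMSO, duplicates. Readout: SDHB mRNA by Fluidigm qRT-PCR vs housekeeping genes; bidirectional fit relative to DMSO.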

Read-out in assay [10]: Signal transducer and activator of transcription 3 (Homo sapiens) (UniProt P40763)
The assay can be described thus: LTEA_HepaRG_STAT3: Life Technologies and Expression Analysis (LTEA) Assay for Signal transducer and activator of transcription (STAT3) using HepaRG (AID 2283529). The essentials:
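Differentiated HepaRG cells, serum-free induction medium, dosed 48 h in duplicate, 8 half-log concentrations from 100 uM in 0.5% DMSO. STAT3 mRNA by qRT-PCR, normalised to ACTB, GAPDH, POLR2A; bidirectional fit versus DMSO.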

Read-out in assay [11]: solute carrier (SLCO1B1), SLCO1B1 (gene 10599)
The assay can be described thus: LTEA_HepaRG_SLCO1B1: Life Technologies and Expression Analysis (LTEA) Assay for solute carrier (SLCO1B1) using HepaRG (AID 2283530). The essentials:
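Human HepaRG cultures treated for 48 h with an eight-concentration half-log series topping at 100 uM; SLCO1B1 measured by qRT-PCR and fitted bidirectionally relative to DMSO.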

Read-out in assay [12]: sulfotransferase 2A1 (SULT2A1), SULT2A1 (gene 6822)
The assay can be described thus: LTEA_HepaRG_SULT2A1: Life Technologies and Expression Analysis (LTEA) Assay for sulfotransferase 2A1 (SULT2A1) using HepaRG (AID 2283531). The procedure, abridged:
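Gene-expression endpoint in a human liver cell line: SULT2A1 mRNA change after 48 h chemical treatment, curves fitted in both directions relative to 0.5% DMSO vehicle. Concentrations spanned eight half-log steps from 100 uM.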

Read-out in assay [13]: Transforming Growth Factor (TGFA), TGFA (gene 7039)
The assay can be described thus: LTEA_HepaRG_TGFA: Life Technologies and Expression Analysis (LTEA) Assay for Transforming Growth Factor (TGFA) using HepaRG (AID 2283532). The procedure, abridged: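 Differentiated HepaRG cells exposed 48 hours in serum-free induction medium, 0.5% DMSO vehicle, 8-point half-log series from 100 uM, in duplicate. TGFA mRNA by TaqMan qRT-PCR, normalised to ACTB, GAPDH, POLR2A; bidirectional fit versus DMSO.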

Read-out in a further assay: TIMP1, TIMP1 (gene 7076)
As to the kind of experiment: LTEA_HepaRG_TIMP1: Life Technologies and Expression Analysis (LTEA) Assay for TIMP1 using HepaRG (AID 2283534).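 Note: TaqMan qRT-PCR signal normalized to ACTB GAPDH and POLR2A housekeeping genes.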 The procedure, abridged: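 TIMP1 induction or repression in HepaRG cells after 48 h chemical exposure (eight concentrations, highest 100 uM), assessed by normalized qRT-PCR with bidirectional fitting to DMSO controls.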

Read-out in assay [14]: Tumor necrosis factor receptor 1 (TNFRSF1A), TNFRSF1A (gene 7132)
The assay can be described thus: LTEA_HepaRG_TNFRSF1A: Life Technologies and Expression Analysis (LTEA) Assay for Tumor necrosis factor receptor 1 (TNFRSF1A) using HepaRG (AID 2283535). The procedure, abridged: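 Assay uses 48 h chemical treatment of differentiated HepaRG monolayers, tested in duplicate at eight concentrations from 100 uM downward in 0.5% DMSO. mRNA is normalized to ACTB, GAPDH and POLR2A, with induction or suppression fitted relative to vehicle.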

Read-out in assay [15]: Thyroid Hormone Responsive (THRSP), THRSP (gene 7069)
The assay can be described thus: LTEA_HepaRG_THRSP: Life Technologies and Expression Analysis (LTEA) Assay for Thyroid Hormone Responsive (THRSP) using HepaRG (AID 2283536). The procedure, abridged: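 Differentiated HepaRG cells treated 48 h in serum-free induction medium with 8 half-log concentrations up to 100 uM (0.5% DMSO), duplicates. THRSP mRNA by TaqMan qRT-PCR normalised to ACTB, GAPDH, POLR2A; bidirectional fit versus DMSO.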

Read-out in assay [16]: Cellular tumor antigen p53 (Homo sapiens) (UniProt P04637)
As to the kind of experiment: LTEA_HepaRG_TP53: Life Technologies and Expression Analysis (LTEA) Assay for Tumor Protein P53 (TP53) using HepaRG (AID 2283537). The essentials:
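HepaRG, 48 h exposure, top 100 uM, half-log 8-point, 0.5% DMSO vehicle, duplicates. Read: TP53 mRNA by TaqMan qRT-PCR, normalised to ACTB/GAPDH/POLR2A; bidirectional fit vs DMSO.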

Read-out in assay [17]: Nuclear factor NF-kappa-B p105 subunit (Homo sapiens) (UniProt P19838)
The assay can be described thus: LTEA_HepaRG_NFKB1: Life Technologies and Expression Analysis (LTEA) Assay for Nuclear Factor Kappa B Subunit 1 (NFKB1) using HepaRG (AID 2283521).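 Note: TaqMan qRT-PCR transcript normalised to ACTB GAPDH and POLR2A housekeeping genes.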 The procedure, abridged: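 Differentiated human HepaRG cells were exposed for 48 h in serum-free induction medium to eight concentrations (top 100 uM, half-log steps, 0.5% DMSO), in duplicate. NFKB1 mRNA was measured by TaqMan qRT-PCR, normalized to ACTB/GAPDH/POLR2A, and fitted bidirectionally against DMSO.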

Read-out in assay [18]: Transforming Growth Factor (TGFB1), TGFB1 (gene 7040)
As to the kind of experiment: LTEA_HepaRG_TGFB1: Life Technologies and Expression Analysis (LTEA) Assay for Transforming Growth Factor (TGFB1) Transporter using HepaRG (AID 2283533). The essentials:
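Eight-point concentration-response (max 100 uM, half-log) in HepaRG under serum-free induction conditions, 48 h. TGFB1 mRNA by qRT-PCR, housekeeping-normalized.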

Nuclear factor erythroid 2-related factor 2 (Homo sapiens), sequence (Q16236 whole entry, looked up): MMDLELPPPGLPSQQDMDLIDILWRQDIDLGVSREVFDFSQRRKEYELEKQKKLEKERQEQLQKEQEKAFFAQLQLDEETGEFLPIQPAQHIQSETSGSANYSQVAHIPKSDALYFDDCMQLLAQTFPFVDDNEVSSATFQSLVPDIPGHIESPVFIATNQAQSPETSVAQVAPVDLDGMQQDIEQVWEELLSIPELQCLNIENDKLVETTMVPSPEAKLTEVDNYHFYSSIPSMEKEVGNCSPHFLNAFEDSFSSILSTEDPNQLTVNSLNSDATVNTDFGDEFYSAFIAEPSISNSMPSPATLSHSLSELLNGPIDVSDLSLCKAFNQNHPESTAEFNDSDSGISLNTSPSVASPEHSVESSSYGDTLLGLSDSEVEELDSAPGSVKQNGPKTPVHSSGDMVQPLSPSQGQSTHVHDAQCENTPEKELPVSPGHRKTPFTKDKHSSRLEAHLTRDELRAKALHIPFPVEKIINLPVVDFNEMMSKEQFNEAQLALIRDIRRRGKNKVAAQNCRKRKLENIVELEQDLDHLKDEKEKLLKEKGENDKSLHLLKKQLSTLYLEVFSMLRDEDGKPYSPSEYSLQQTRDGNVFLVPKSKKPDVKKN
Cellular tumor antigen p53 (Homo sapiens), sequence (P04637 whole entry, looked up): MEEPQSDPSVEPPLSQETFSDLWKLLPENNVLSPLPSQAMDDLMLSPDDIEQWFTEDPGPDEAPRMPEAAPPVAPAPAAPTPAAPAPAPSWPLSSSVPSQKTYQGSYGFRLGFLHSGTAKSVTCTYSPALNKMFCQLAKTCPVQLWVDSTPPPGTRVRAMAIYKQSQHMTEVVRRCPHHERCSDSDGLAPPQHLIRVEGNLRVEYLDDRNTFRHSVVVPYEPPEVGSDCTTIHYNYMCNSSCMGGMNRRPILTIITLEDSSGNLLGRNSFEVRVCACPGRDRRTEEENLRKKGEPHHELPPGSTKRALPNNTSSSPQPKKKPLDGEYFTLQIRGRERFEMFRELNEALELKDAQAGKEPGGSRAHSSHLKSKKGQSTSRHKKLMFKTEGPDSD
Signal transducer and activator of transcription 3 (Homo sapiens), sequence (P40763 whole entry, looked up): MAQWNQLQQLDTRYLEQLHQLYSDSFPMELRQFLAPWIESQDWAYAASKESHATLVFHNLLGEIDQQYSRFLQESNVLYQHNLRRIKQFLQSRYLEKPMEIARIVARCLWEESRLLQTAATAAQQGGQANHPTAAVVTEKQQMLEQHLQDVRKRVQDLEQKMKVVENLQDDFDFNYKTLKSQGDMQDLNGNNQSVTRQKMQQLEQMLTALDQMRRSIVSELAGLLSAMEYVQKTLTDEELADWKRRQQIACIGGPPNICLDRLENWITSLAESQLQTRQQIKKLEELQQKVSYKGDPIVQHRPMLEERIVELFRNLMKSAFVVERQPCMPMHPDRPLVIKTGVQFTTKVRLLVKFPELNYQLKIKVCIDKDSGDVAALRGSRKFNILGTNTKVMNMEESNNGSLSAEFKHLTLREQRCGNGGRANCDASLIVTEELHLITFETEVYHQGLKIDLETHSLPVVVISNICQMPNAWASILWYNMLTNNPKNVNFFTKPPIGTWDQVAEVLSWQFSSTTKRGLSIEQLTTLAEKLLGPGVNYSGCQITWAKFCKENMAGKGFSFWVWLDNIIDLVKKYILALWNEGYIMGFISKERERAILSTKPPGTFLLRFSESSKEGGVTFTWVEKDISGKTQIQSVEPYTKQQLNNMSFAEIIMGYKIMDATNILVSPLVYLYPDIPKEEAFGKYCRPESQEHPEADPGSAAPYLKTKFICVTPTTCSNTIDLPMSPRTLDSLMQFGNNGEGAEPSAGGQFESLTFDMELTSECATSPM
Nuclear factor NF-kappa-B p105 subunit (Homo sapiens), sequence (P19838 whole entry, looked up): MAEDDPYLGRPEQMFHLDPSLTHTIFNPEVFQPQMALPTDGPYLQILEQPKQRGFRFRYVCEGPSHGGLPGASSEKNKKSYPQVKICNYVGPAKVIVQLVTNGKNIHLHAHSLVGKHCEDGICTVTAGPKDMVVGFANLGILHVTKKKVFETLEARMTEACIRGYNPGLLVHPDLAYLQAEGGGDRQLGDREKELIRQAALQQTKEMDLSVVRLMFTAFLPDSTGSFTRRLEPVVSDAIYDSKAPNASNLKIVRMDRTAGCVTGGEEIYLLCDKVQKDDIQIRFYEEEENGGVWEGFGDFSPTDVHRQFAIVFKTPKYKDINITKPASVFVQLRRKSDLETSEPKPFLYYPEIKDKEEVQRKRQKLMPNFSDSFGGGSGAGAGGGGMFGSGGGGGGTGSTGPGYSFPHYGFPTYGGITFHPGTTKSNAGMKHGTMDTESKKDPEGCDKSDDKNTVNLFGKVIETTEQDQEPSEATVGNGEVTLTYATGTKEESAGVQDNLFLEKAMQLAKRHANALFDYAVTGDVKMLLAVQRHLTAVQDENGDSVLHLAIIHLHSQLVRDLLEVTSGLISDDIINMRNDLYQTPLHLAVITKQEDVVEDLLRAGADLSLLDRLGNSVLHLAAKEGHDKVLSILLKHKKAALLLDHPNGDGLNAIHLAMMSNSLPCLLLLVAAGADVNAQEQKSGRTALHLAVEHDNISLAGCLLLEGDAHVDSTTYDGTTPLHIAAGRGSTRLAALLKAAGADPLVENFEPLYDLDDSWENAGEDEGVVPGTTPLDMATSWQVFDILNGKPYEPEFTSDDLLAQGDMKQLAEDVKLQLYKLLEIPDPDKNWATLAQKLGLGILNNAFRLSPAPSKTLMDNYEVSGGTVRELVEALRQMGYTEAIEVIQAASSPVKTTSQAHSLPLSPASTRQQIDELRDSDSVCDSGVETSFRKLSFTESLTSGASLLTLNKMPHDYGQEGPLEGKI

In the case of `CO/C=C(/C(=O)OC)c1ccccc1Oc1cc(Oc2ccccc2C#N)ncn1`, the AC50 in the assay with MYC, MYC (gene 4609) was 77.8 µM (active) and 90 µM (active) and 90.3 µM (active); in assay [1], 83.2 µM (active) and 79.1 µM (active) and 78.9 µM (active); in [2] it was 27.9 µM (active) and 26.6 µM (active) and 17.5 µM (active); in assay [5], 78 µM (active) and 70.5 µM (active) and 68.7 µM (active); in assay [6], 18.6 µM (active); in [8], 77.7 µM (active) and 74.5 µM (active). Besides, the AC50 in assay [11] is 76.2 µM (active) and 72.9 µM (active) and 75.6 µM (active); in [12] it was 80.9 µM (active) and 81.2 µM (active) and 94.4 µM (active); in assay [13], 84.4 µM (active) and 81.8 µM (active) and 84.8 µM (active); in assay [15], 93.2 µM (active) and 80.5 µM (active); in assay [16] it was 84.8 µM (active) and 83.1 µM (active) and 83 µM (active). Also, the result in assay [3], in [4], in assay [6], in assay [7], in assay [8] and in [9] was inactive. The outcome in assay [10] was “inactive”; in the assay with TIMP1, TIMP1 (gene 7076) it was “inactive”; in [14], “inactive”; in [15], “inactive”.
As to `N#CC(CCc1ccc(Cl)cc1)(Cn1cncn1)c1ccccc1` (centres undefined), the AC50 with MYC, MYC (gene 4609) was 65.2 µM (active); in assay [2], 9.92 µM (active); in assay [5], 71.5 µM (active); in assay [8], 72.4 µM (active); in assay [11], 83.6 µM (active); in assay [13], 77 µM (active). Besides, the AC50 in assay [18] was 66.7 µM (active); in assay [15], 90.7 µM (active); in assay [16] it was 75.5 µM (active). In addition, the outcome in assay [17], in [3], in assay [4], in assay [6], in [7] and in [9] was inactive. Further, the outcome in [10] and in assay [14] was inactive.
In the case of `COC(=O)N(OC)c1ccccc1COc1ccn(-c2ccc(Cl)cc2)n1`, the outcome with MYC, MYC (gene 4609) is “inactive”; in assay [3], “inactive”; in assay [9], “inactive”; in assay [10], “inactive”. Further, the AC50 in assay [1] is 26.5 µM (active); in assay [2], 17 µM (active); in assay [4], 78.5 µM (active); in assay [5], 58.7 µM (active); in assay [6], 11.3 µM (active); in assay [7], 84.8 µM (active). For the same molecule, the half-maximal activity concentration (AC50) in assay [8] was 18.3 µM (active); in [11], 75.9 µM (active); in [13], 78.5 µM (active); in assay [14], 77.1 µM (active); in [15] it was 7.22 µM (active); in [16], 78.5 µM (active).

By AC50 is commonly meant the concentration at which the activity in the assay is half-maximal.
